This note sets out measurements from PMC7862700, “An all-to-all approach to the identification of sequence-specific readers for epigenetic DNA modifications on cytosine”.

What all share (assay): DAPPL (digital affinity profiling via proximity ligation, sequencing); 10 mM Tris-HCl pH 7.5, 50 mM NaCl, 1 mM DTT, 4% glycerol, room temperature, 30 min; GST-TFs on glutathione beads, 16-mer random dsDNA library, 0.1% formaldehyde crosslink after washing; high values mean tight binding
The target in one test is T1, FLI1 (Homo sapiens, UniProt Q01543 1-452).
T1 sequence: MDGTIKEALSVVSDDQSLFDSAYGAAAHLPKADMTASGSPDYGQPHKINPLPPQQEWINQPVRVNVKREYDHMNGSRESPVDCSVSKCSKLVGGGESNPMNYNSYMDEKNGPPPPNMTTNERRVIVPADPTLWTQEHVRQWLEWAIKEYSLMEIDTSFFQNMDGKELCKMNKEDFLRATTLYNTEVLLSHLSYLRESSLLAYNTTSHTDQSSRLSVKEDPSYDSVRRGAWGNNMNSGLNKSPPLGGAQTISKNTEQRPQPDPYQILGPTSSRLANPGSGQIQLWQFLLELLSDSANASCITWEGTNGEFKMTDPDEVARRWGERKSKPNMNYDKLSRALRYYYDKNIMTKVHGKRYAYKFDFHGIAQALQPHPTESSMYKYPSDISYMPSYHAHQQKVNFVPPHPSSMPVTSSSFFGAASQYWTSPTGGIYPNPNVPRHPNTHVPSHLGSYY
The following applies: protein: recombinant; tags: N-terminal GST; dsDNA, one strand shown. Summed up:
(§1)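 Pools of DNA-barcoded human transcription factors, expressed in yeast as GST fusions on glutathione beads and combined with a tag-only sample, were incubated with 200 nmole of a 16-mer random double-stranded DNA library. Incubation took 30 min at room temperature in Tris/NaCl/DTT/glycerol buffer and was followed by washing, 0.1% formaldehyde crosslinking, proximity ligation (BsaI/T4 ligase, 1 h, 37 °C), PCR amplification and sequencing on an Illumina NextSeq500. Binding signal is the ratio of a hexamer's read frequency for a factor to its frequency for the tag-only sample.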

A further test has as its target T2, ELK1 (Homo sapiens, UniProt P19419 1-428).
T2 sequence: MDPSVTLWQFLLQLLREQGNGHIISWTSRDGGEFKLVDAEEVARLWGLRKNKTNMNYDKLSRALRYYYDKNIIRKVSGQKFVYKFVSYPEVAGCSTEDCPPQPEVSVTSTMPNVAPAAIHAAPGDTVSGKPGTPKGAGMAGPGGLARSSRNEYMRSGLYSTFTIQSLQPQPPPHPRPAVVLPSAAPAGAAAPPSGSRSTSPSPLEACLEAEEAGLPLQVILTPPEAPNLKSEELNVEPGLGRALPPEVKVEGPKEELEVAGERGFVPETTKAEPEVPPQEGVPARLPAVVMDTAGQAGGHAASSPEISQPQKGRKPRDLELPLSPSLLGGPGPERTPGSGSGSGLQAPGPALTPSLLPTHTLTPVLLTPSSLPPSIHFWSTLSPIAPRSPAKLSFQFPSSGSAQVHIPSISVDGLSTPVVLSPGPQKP
Particulars: protein: recombinant; tags: N-terminal GST; dsDNA, one strand shown. In a few lines:
as §1

Another test deals with T3, GABPA (Homo sapiens, UniProt Q06546 1-454).
T3 sequence: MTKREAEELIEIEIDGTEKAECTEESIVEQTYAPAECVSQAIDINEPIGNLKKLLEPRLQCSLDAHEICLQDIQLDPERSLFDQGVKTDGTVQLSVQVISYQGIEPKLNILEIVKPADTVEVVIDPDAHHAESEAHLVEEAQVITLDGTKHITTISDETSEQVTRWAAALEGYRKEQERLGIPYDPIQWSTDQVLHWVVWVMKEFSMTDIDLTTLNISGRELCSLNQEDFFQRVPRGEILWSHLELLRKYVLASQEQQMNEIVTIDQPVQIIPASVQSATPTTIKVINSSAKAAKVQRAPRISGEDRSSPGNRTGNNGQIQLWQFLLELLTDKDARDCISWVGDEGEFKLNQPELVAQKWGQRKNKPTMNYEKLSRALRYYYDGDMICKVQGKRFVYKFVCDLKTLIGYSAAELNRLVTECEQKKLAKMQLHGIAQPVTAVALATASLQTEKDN
The following applies: protein: recombinant; tags: N-terminal GST; dsDNA, one strand shown. In a few lines: as §1

A further test concerns the target T4, ERG (Homo sapiens, UniProt P11308 1-479).
T4 sequence: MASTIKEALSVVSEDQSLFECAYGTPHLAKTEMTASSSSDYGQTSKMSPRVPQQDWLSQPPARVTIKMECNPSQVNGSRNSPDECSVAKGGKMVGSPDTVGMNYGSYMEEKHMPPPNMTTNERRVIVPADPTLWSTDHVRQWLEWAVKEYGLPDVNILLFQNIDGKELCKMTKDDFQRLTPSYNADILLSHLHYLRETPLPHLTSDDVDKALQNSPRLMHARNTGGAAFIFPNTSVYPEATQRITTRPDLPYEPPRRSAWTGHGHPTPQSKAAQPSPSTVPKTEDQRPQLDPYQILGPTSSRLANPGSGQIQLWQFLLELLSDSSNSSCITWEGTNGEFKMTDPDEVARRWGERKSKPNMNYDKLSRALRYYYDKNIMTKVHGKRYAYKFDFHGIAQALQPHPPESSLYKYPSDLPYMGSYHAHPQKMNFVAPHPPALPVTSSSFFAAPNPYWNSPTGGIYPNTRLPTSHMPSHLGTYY
The following applies: protein: recombinant; tags: N-terminal GST; dsDNA, one strand shown. Summed up: as §1

In a further test the target is ELF1 (Homo sapiens, UniProt P32519 1-619). The following applies: protein: recombinant; tags: N-terminal GST; dsDNA, one strand shown. In a few lines: as §1
The next test deals with T5, EHF (Homo sapiens, UniProt Q9NZC4 1-300).
T5 sequence: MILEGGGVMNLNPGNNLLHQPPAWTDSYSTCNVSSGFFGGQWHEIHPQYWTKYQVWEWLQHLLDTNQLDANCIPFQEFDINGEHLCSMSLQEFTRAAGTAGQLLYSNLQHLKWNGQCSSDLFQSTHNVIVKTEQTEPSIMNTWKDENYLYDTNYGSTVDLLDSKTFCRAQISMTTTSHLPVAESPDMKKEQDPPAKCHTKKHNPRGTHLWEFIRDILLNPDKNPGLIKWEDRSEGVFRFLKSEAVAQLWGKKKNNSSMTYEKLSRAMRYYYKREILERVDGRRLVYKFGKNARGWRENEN
The following applies: protein: recombinant; tags: N-terminal GST; dsDNA, one strand shown. Summed up:
as §1

In another test the target is SPI1 (Homo sapiens, UniProt P17947 1-270). Particulars: protein: recombinant; tags: N-terminal GST; dsDNA, one strand shown. Summed up: as §1
In the next test the target is SPIB (Homo sapiens, UniProt Q01892 1-262). The following applies: protein: recombinant; tags: N-terminal GST; dsDNA, one strand shown. Summed up: as §1
Another test has as its target T6, FEV (Homo sapiens, UniProt Q99581 1-238).
T6 sequence: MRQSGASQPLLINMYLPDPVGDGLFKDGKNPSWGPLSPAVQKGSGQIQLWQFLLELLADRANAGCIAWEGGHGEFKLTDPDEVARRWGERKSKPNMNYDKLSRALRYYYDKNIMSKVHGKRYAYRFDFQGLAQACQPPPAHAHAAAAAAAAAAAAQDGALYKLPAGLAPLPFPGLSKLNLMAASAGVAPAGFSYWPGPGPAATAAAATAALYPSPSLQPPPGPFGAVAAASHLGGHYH
Particulars: protein: recombinant; tags: N-terminal GST; dsDNA, one strand shown. Summed up: as §1

The target of the next test is ETV5 (Homo sapiens, UniProt P41161 1-510). Particulars: protein: recombinant; tags: N-terminal GST; dsDNA, one strand shown. Summed up: as §1
The next test concerns the target HSF1 (Homo sapiens, UniProt Q00613 1-529). The following applies: protein: recombinant; tags: N-terminal GST; chain copies: 3; dsDNA, one strand shown. In a few lines: as §1
Another test has as its target T7, SPIC (Homo sapiens, UniProt Q8N5J4 1-248).
T7 sequence: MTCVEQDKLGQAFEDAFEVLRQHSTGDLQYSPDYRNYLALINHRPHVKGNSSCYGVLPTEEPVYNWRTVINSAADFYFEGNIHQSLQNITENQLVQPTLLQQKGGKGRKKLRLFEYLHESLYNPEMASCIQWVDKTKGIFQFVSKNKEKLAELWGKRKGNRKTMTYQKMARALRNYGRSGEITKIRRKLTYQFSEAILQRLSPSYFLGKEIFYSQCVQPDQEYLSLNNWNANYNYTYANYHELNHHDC
Particulars: protein: recombinant; tags: N-terminal GST; dsDNA, one strand shown. In a few lines:
as §1

The target in the next test is ELF4 (Homo sapiens, UniProt Q99607 1-663). The following applies: protein: recombinant; tags: N-terminal GST; dsDNA, one strand shown. In a few lines:
as §1

A further test concerns the target T8, ELK4 (Homo sapiens, UniProt P28324-2 1-405).
T8 sequence: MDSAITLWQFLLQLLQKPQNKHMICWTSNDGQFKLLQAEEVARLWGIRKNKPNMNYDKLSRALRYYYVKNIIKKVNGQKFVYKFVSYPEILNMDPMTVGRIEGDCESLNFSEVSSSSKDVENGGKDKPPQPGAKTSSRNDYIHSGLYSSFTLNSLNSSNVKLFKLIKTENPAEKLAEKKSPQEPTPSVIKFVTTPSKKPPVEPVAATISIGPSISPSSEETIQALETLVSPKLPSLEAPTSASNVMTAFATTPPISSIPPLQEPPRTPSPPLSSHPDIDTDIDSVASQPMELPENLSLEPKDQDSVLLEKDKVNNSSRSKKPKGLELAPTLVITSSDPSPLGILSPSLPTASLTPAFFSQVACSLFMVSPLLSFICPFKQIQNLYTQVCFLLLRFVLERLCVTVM
The following applies: protein: recombinant; tags: N-terminal GST; dsDNA, one strand shown. Summed up: as §1

Another test addresses T9, ETV2 (Homo sapiens, UniProt O00321 1-342).
T9 sequence: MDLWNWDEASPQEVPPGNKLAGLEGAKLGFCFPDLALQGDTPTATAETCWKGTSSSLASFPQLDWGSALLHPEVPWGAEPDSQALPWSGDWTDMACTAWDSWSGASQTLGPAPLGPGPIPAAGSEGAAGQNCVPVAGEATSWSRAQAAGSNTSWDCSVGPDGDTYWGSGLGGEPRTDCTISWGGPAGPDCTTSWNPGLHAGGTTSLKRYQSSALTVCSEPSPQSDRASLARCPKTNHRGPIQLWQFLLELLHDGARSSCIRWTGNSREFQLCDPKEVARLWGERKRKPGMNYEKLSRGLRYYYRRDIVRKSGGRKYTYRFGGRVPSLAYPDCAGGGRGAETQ
The following applies: protein: recombinant; tags: N-terminal GST; dsDNA, one strand shown. Summed up: as §1

Another test deals with T10, ELF3 (Homo sapiens, UniProt P78545 1-371).
T10 sequence: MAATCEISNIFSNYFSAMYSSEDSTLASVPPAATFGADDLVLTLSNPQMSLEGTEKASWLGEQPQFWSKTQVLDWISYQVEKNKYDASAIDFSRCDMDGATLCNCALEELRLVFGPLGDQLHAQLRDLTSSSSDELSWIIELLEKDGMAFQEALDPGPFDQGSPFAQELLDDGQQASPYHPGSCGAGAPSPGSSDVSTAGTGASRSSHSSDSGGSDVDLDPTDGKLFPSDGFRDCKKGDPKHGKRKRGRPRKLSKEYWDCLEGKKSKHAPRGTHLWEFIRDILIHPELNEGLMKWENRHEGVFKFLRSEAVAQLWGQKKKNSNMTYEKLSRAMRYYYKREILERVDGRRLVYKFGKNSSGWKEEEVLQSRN
Particulars: protein: recombinant; tags: N-terminal GST; dsDNA, one strand shown. Summed up: as §1

For a further test, the target named is CRX (Homo sapiens, UniProt O43186 1-299). Particulars: protein: recombinant; tags: N-terminal GST; dsDNA, one strand shown. Summed up: as §1
For a further test, the target named is ETV1 (Homo sapiens, UniProt P50549 1-477). Particulars: protein: recombinant; tags: N-terminal GST; dsDNA, one strand shown. In a few lines: as §1
ETV1, sequence (P50549 whole entry): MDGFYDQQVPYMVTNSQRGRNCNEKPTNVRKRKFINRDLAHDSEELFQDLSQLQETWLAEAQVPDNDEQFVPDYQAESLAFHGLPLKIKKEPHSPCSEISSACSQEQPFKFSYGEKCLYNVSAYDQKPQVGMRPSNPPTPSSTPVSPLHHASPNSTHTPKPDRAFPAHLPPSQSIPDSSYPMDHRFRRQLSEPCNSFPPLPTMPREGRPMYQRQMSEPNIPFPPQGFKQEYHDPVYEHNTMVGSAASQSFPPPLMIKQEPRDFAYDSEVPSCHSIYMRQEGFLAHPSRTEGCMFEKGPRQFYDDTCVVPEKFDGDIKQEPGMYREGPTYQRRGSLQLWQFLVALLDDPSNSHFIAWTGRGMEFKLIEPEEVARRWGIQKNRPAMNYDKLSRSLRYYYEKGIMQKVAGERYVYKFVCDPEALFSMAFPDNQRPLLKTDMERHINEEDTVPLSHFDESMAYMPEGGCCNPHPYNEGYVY

SPIB, sequence (Q01892 whole entry): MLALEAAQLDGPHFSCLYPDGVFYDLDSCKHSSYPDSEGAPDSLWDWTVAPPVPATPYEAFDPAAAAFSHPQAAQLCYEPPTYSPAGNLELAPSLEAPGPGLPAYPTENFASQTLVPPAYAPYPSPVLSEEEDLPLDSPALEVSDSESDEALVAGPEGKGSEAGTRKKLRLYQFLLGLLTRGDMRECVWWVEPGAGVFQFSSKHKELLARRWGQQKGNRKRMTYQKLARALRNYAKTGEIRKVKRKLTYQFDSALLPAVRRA
ETV5, sequence (P41161 whole entry): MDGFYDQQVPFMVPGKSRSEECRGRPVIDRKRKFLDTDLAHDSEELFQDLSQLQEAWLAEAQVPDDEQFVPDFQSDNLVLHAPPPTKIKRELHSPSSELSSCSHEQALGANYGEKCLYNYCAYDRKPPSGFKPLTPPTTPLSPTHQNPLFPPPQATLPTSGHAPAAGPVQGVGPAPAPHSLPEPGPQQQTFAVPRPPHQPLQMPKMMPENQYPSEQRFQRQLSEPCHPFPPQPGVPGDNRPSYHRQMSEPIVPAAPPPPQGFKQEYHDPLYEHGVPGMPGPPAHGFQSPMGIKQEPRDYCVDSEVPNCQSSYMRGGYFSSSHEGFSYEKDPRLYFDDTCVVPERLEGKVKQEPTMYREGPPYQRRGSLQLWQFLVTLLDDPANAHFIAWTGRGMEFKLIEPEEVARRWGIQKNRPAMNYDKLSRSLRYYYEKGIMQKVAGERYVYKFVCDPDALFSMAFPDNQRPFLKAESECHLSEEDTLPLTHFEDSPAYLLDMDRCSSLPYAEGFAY
ELF1, sequence (P32519 whole entry): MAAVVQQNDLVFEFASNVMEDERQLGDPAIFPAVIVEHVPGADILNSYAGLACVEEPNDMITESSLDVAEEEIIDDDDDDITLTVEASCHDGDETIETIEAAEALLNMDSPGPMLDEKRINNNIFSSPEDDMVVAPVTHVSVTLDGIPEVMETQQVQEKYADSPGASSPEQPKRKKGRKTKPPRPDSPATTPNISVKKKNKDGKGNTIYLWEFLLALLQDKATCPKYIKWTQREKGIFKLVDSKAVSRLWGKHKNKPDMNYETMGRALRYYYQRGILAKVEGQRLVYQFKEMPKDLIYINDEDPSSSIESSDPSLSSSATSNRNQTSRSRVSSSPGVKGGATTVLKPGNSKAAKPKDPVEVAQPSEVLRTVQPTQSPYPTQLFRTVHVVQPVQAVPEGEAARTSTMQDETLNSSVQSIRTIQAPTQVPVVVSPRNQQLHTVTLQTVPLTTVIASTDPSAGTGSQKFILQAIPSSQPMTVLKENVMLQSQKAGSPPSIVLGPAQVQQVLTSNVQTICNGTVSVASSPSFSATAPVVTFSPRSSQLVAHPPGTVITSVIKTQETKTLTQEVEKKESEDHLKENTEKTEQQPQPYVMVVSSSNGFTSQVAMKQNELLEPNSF
CRX, sequence (O43186 whole entry): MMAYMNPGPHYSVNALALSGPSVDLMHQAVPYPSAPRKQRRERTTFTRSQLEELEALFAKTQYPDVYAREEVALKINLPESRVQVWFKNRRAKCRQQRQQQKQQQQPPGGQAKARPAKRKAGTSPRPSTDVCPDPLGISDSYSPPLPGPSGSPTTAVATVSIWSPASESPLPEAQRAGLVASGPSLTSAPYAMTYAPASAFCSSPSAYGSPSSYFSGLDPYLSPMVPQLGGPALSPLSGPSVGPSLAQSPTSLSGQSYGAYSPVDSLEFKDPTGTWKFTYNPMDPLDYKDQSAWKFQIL
ELF4, sequence (Q99607 whole entry): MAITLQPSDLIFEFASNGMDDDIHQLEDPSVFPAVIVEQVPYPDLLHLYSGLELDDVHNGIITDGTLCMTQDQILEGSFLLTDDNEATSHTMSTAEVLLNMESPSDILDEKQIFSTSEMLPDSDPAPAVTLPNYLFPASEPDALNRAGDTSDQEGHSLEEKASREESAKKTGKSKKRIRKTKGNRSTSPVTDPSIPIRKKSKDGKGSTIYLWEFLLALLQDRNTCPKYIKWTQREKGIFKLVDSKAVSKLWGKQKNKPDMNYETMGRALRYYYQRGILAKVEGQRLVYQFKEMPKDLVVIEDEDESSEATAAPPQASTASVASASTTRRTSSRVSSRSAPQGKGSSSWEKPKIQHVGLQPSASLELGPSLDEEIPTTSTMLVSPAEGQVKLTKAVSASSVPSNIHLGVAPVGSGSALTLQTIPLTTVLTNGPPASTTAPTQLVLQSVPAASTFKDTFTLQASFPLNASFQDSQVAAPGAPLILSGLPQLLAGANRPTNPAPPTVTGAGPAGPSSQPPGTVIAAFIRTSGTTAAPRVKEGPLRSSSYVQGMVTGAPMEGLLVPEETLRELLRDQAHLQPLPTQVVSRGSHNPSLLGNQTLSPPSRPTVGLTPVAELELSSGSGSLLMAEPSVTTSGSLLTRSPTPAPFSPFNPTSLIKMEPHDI
HSF1, sequence (Q00613 whole entry): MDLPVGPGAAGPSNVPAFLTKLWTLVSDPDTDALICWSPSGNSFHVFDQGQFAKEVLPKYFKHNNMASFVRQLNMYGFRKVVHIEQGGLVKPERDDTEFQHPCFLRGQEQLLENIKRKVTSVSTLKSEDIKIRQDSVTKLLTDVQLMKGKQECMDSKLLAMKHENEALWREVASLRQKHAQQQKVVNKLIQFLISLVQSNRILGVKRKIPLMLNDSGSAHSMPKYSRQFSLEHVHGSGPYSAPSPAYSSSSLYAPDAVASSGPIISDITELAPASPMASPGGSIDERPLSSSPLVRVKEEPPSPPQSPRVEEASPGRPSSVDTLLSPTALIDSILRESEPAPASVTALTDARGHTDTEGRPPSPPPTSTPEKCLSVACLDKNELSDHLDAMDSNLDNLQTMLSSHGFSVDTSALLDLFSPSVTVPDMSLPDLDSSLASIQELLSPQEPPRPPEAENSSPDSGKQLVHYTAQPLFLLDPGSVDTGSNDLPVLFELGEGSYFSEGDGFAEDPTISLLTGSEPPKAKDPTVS

For TATTCG, the binding signal is 1.11 fold enrichment (6-mer frequency, TF over GST control) with FLI1; 1.11 fold enrichment (6-mer frequency, TF over GST control) in the test with ELK1; 1.2 fold enrichment (6-mer frequency, TF over GST control) in the test with GABPA; 1.14 fold enrichment (6-mer frequency, TF over GST control) with ERG; 1.14 fold enrichment (6-mer frequency, TF over GST control) in the test with ELF1; 1.11 fold enrichment (6-mer frequency, TF over GST control) in the test with EHF. The binding signal in the test with SPI1 was 1.18 fold enrichment (6-mer frequency, TF over GST control); with SPIB, 1.16 fold enrichment (6-mer frequency, TF over GST control); with FEV it was 1.06 fold enrichment (6-mer frequency, TF over GST control); with ETV5, 1.11 fold enrichment (6-mer frequency, TF over GST control); in the test with HSF1, 1.64 fold enrichment (6-mer frequency, TF over GST control); with SPIC, 1.17 fold enrichment (6-mer frequency, TF over GST control). Besides, the binding signal was 1.17 fold enrichment (6-mer frequency, TF over GST control) in the test with ELF4; 1.22 fold enrichment (6-mer frequency, TF over GST control) in the test with ELK4; 1.24 fold enrichment (6-mer frequency, TF over GST control) with ETV2; 1.35 fold enrichment (6-mer frequency, TF over GST control) with ELF3; 1.43 fold enrichment (6-mer frequency, TF over GST control) with CRX; 1.05 fold enrichment (6-mer frequency, TF over GST control) in the test with ETV1.
